# According to PubChem BioAssay (NCATS):
# Records with an inconclusive call do not appear. Values without a mark were called inactive. The source made the active and inactive calls. Calls follow the shape of the dose curve; as a rule, active = well fitted inhibition curve with a large enough effect; inconclusive = small, poorly fitted or top-dose-only effect; inactive = flat fitted curve, though single readings scatter.
# Target: Phospholipid hydroperoxide glutathione peroxidase GPX4 (Homo sapiens) (UniProt P36969)
# Sequence (P36969 whole entry, looked up): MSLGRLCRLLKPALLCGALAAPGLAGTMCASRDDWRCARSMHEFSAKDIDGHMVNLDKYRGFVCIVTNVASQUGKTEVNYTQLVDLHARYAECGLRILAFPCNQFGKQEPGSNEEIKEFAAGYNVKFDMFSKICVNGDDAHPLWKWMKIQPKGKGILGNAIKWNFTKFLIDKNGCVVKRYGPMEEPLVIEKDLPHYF
# Experiment: Primary qHTS Assay for Inhibitors of Recombinant Selenoprotein Glutathione Peroxidase 4 (GPX4) (AID 1845192); also: nearly all actives have a fitted effect of over 65% in size
# Settings: recombinant GPX4, GR-coupled NADPH fluorescence, 15 min; series mostly up to 50 µM; activity change, negative = inhibition: at the top concentration
# Outline: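 GR-coupled readout: 100 nM GR, 1 mM GSH, 0.5 mM NADPH; NADPH fluorescence (ex 340/em 450 nm) read at t=0 and after 15 min RT. GPX4 200 nM, preincubated 30 min with compound; substrate 0.5 mM CHP.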
# % is scaled to controls: 0 for no effect and ±100 for the full control effect; potency is read from the fitted curve at half-maximal effect.
SMILES,"activity change, negative = inhibition [%]",outcome,Potency
N[C@H](C(=O)O)c1cc(O)cc(O)c1,3.84,–,–
O=C(O)CCC/C=C\C[C@@H]1[C@@H](/C=C/[C@H](O)C2Cc3ccccc3C2)[C@@H](F)C[C@@H]1O,2.46,–,–
Cn1c(=O)c2[nH]c(C3CCCC3)nc2n(C)c1=O,–,inactive,–
c1ccc2c(c1)CCC[C@H]2Nc1nc2ccccc2[nH]1,4.32,–,–
NCC(O)C1CCCCCCC1 (configuration not stated),-16,–,–
C=CCn1c(=O)c2c(nc(-c3ccc(S(=O)(=O)O)cc3)n2C)n(C)c1=O,2.8,–,–
N[C@@H](Cc1ccc(O)c(I)c1)C(=O)O,-7.98,–,–
CCN(CC)CCOC(=O)c1cc(Cl)c(N)cc1OC,-2.14,–,–
O=C(O)/C(=C/c1c(C(=O)O)[nH]c2cc(Cl)cc(Cl)c12)c1ccccc1,-13.9,–,–
Cn1c(=O)[nH]c2ncn(C)c2c1=O,2.16,–,–
NC(N)=NC(N)=Nc1cccc(Cl)c1,-15.5,–,–
N[C@H](C(=O)O)[C@H](O)C(=O)O,-5.17,–,–
NCCC1CCCC(CCN)N1 (configuration not stated),2.6,–,–
OC1(c2ccc(Cl)cc2)CCN(Cc2c[nH]c3ccccc23)CC1,-12.3,–,–
COc1cccc(OC)c1OCCNCC1CSc2ccccc2O1 (configuration not stated),–,inactive,–
S=C(S)N1CCCC1,–,inactive,–
NS(=O)(=O)c1cccc2c1c([N+](=O)[O-])cc1nc(O)c(O)nc12,-13.4,–,–
CCCC(=O)NCCc1c2n(c3ccc(OC)cc13)CCCc1ccccc1-2,-3.39,–,–
Brc1c(Br)c(Br)c2[nH]cnc2c1Br,–,inactive,–

SMILES,"activity change, negative = inhibition [%]",outcome,Potency
Cn1cc(C(=O)OCC2CCN(CCNS(C)(=O)=O)CC2)c2ccccc21,–,inactive,–
CC(C)NC[C@H](O)COc1cccc2ccccc12,–,inactive,–
Nc1ccc(CCNc2ncnc3c2ncn3C2OC(CO)C(O)C2O)cc1 (configuration not stated),0.684,–,–
O=c1[nH]ccc2c(O)cccc12,-20.4,–,–
O=c1onc2n1-c1cc(Br)ccc1OC2,–,inactive,–
NC(=O)CC[C@H](N)C(=O)O,2.22,–,–
C/C(=C\c1ccc(C(=O)O)cc1)c1ccc2c(c1)C(C)(C)CCC2(C)C,–,inactive,–
CCCCC[C@H](CC(=O)NO)C(=O)N[C@H](C(=O)N1CCC[C@H]1CO)C(C)C,–,inactive,–
COC(=O)[C@H](NC(=O)c1cc(-c2ccccc2)nc2ccccc12)c1ccccc1,3.38,–,–
COc1ccc(-c2cc3ncc(C)n3c(Nc3ncccc3C(N)=O)n2)cc1OC,–,inactive,–
CCOC(=O)C12CC1/C(=N/O)c1ccccc1O2 (configuration not stated),–,inactive,–
CN(CC[C@@H](Oc1ccc(C(F)(F)F)cc1)c1ccccc1)CC(=O)O,-10.8,–,–
N#CC(C#N)=C(N)/C(C#N)=C/c1ccc(O)cc1,-4.71,–,–
Nc1ncnc2c1ncn2C1CCCC1,1.02,–,–
COc1ccccc1N1CCN(CCN(C(=O)c2ccc(F)cc2)c2ccccn2)CC1,-4.43,–,–
Cn1c(=O)c2[nH]c(-c3ccc(S(=O)(=O)O)cc3)nc2n(C)c1=O,–,–,11.2 µM (active)
N[C@@H](CCC(=O)N[C@H](CSN=O)C(=O)NCC(=O)O)C(=O)O,-17.4,–,–
C[C@H]1CC2C3CCC4=CC(=O)C=C[C@]4(C)[C@@]3(Cl)[C@@H](O)C[C@]2(C)[C@@]1(O)C(=O)CO (some centres not stated),–,inactive,–
